43 sequences from publication PMC10726135, “HNF4α isoforms regulate the circadian balance between carbohydrate and lipid metabolism in the liver” can be followed below.

In all, about 18,000 sequences were measured (“log2 normalized intensity”: median about 0.39, highest 2% from about 6.6 on). Shown is part of a subset that was picked to be rich in the highest values.

In this test the target is T1, HNF4alpha2 (COS-7 nuclear extract) (Homo sapiens, UniProt P41235 1-474).
T1 sequence: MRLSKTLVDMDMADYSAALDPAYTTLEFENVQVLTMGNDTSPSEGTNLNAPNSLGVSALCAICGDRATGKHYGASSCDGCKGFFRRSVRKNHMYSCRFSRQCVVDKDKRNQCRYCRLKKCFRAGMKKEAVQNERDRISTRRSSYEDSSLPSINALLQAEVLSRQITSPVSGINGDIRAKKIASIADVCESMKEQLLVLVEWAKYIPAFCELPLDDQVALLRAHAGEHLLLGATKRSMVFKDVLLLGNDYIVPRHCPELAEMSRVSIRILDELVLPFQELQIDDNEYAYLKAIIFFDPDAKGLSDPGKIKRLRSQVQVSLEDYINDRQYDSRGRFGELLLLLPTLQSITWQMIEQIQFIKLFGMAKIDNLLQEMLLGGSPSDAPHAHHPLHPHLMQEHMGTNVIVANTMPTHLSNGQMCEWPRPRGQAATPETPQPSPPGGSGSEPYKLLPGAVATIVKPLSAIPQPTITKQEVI
Nature of the test: protein-binding microarray; COS-7 nuclear extract on double-stranded Agilent 4x180k PBM; binding buffer, salt, pH and temperature not given in the material; high values mean tight binding. Conditions: chain copies: 2; label: 3' end of strand 1 on the slide; dsDNA, one strand shown. The method, boiled down:
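COS-7 cells were transiently transfected by CaPO4 with an expression vector for a human HNF4α isoform, and nuclear extracts were prepared from them. The extracts were applied to a custom Agilent SurePrint G3 4x180k array of double-stranded ~60-nt oligonucleotides, with ~44,000 test sequences spotted in quadruplicate. An Agilent G2565CA scanner imaged bound HNF4α at 2-µm resolution. Binding signal is the background-corrected, normalized gProcessedSignal from Agilent software.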
In the case of “CTTCAAAGGAGTGGAGGAAGGAAGAAGTGTGCCTAGGGAGATTAGAGTATCGGTCGA”, the binding signal is 0.537 log2 normalized intensity.

“CCACTCTCATGGTCAATATTTTCTTTGTGCGCCTAGGGAGATTAGAGTATCGGTCGA”: the binding signal was determined as 1.63 log2 normalized intensity.

As to “AAAAAATTACTGACCCTTGCACTGTAAGATGCCTAGGGAGATTAGAGTATCGGTCGA”, the binding signal was 3.49 log2 normalized intensity.

Consider “CTGTTGGTGACTGACCCTGATCCCTCCCTGGCCTAGGGAGATTAGAGTATCGGTCGA”, for which the binding signal was 3.18 log2 normalized intensity.

“ACTTTAACCTTTAGATTACTAGGAATTGATGCCTAGGGAGATTAGAGTATCGGTCGA”: the binding signal was 0.914 log2 normalized intensity.

Turning to “AAAGGTCATCGCACCGGCAGGGGAGAACTTGCCTAGGGAGATTAGAGTATCGGTCGA”, the binding signal amounted to 0.284 log2 normalized intensity.

In the case of “GGATCGGAACCCCACCCCCACGCCCCCCAGGCCTAGGGAGATTAGAGTATCGGTCGA”, the binding signal is 7 log2 normalized intensity.

In the case of “ATTTCTGTTGTTGATTTAACATTTGTGATCGCCTAGGGAGATTAGAGTATCGGTCGA”, the binding signal turned out to be 1.92 log2 normalized intensity.

In the case of “ACCATCCACGGATGCATGATTGCTCTCTACGCCTAGGGAGATTAGAGTATCGGTCGA”, the binding signal is -0.932 log2 normalized intensity.

Turning to “AACAAAAAGGGCAAAGGTCAGCTCATTCCCGCCTAGGGAGATTAGAGTATCGGTCGA”, the binding signal was determined as 6.63 log2 normalized intensity.

Turning to “GTCCAAAGGTCAGCAAGCCTGGAGTTCTGAGCCTAGGGAGATTAGAGTATCGGTCGA”, the binding signal turned out to be 4.22 log2 normalized intensity.

For “TGCGTGTTATCTATGGAACATGGACTTTGAGCCTAGGGAGATTAGAGTATCGGTCGA”, the binding signal amounted to 8.74 log2 normalized intensity.

Regarding “TCTGATCCCAATTTATCTTTCCAGATTGTTGCCTAGGGAGATTAGAGTATCGGTCGA”, the binding signal is 0.501 log2 normalized intensity.

Turning to “TCTGAAAAAAGCTATCATTTGTCACTTGGAGCCTAGGGAGATTAGAGTATCGGTCGA”, the binding signal was found to be 1.38 log2 normalized intensity.

In the case of “TCCCTCATTAGTAACTCCAGAGATAAGATAGCCTAGGGAGATTAGAGTATCGGTCGA”, the binding signal stood at 0.0683 log2 normalized intensity.

As to “ACCAAGGGTCATGCTGGTCTCCTTGCCCCAGCCTAGGGAGATTAGAGTATCGGTCGA”, the binding signal came out at 1.74 log2 normalized intensity.

Regarding “ACTTTGGGGAAATGACCTTTGTCCAGCTGTGCCTAGGGAGATTAGAGTATCGGTCGA”, the binding signal was 6.74 log2 normalized intensity.

Take “CAAATAAAGTTTGAGGAGAGTCAAAGGTTAGCCTAGGGAGATTAGAGTATCGGTCGA”: the binding signal worked out at 3.24 log2 normalized intensity.

As for “GGTCAAAGAGCAATCATCAAGGTGGTTTCAGCCTAGGGAGATTAGAGTATCGGTCGA”, the binding signal amounted to 1.71 log2 normalized intensity.

“TGCCCCAGGAATGCCTTTTCTTTCATGTTGGCCTAGGGAGATTAGAGTATCGGTCGA”: the binding signal came to 1.43 log2 normalized intensity.

Take “ACGTGGCAATCATTCTGTCTGCCTTCAGGCGCCTAGGGAGATTAGAGTATCGGTCGA”: the binding signal worked out at -0.947 log2 normalized intensity.

As to “TAATTGCCCTTTGCCCTTTGCCCAACCCTCGCCTAGGGAGATTAGAGTATCGGTCGA”, the binding signal is 7.02 log2 normalized intensity.

As to “TCCTATTCGGTGCTGACCTTTGTTCACATTGCCTAGGGAGATTAGAGTATCGGTCGA”, the binding signal was found to be 5.89 log2 normalized intensity.

For the sequence “ATCTAGGTGAGGGATGAGGACTTTGATCAGGCCTAGGGAGATTAGAGTATCGGTCGA”, the binding signal is 6.01 log2 normalized intensity.

In the case of “CAATAAGCAATACATTGAACTTTGAACACCGCCTAGGGAGATTAGAGTATCGGTCGA”, the binding signal was 6.91 log2 normalized intensity.

Turning to “GGACTTGGGACTTTCGAGTTAATGCTGGAGGCCTAGGGAGATTAGAGTATCGGTCGA”, the binding signal was 2.54 log2 normalized intensity.

As to “GGAATGACCTTTGATATTTGTGCCTAGTGGGCCTAGGGAGATTAGAGTATCGGTCGA”, the binding signal was determined as 4.8 log2 normalized intensity.

For the sequence “CAGTCTAGAATCTGCAGCCCCTTTTGGAATGCCTAGGGAGATTAGAGTATCGGTCGA”, the binding signal was 2.02 log2 normalized intensity.

Regarding “TCCTTCAGCGTGAACTTTGACATGAGAGAAGCCTAGGGAGATTAGAGTATCGGTCGA”, the binding signal amounted to 3.66 log2 normalized intensity.

Take “TCAGCCTTCTCCGCGGCGGGCCCTCGACCTGCCTAGGGAGATTAGAGTATCGGTCGA”: the binding signal was -0.582 log2 normalized intensity.

For the sequence “CCTCTGCATTTGCTCCCTGACTTGGTTTACGCCTAGGGAGATTAGAGTATCGGTCGA”, the binding signal was found to be 1.67 log2 normalized intensity.

For the sequence “GGCTTCTGGACTATGCCTTGAACTTTAAGGGCCTAGGGAGATTAGAGTATCGGTCGA”, the binding signal turned out to be 2.21 log2 normalized intensity.

For “CGACCTTTGCTCCCGACTCTGAGGCTCCATGCCTAGGGAGATTAGAGTATCGGTCGA”, the binding signal is 4.94 log2 normalized intensity.

Turning to “TCAGTCTGGTTGAGGCAAGCAAAAGCCAAGGCCTAGGGAGATTAGAGTATCGGTCGA”, the binding signal turned out to be -0.985 log2 normalized intensity.

For the sequence “GGAGATAACCCATCTGGGGAAAGTGCAAGGGCCTAGGGAGATTAGAGTATCGGTCGA”, the binding signal was determined as -0.913 log2 normalized intensity.

With “CCTCTGCACCCCACCAAGGACTGGACCACCGCCTAGGGAGATTAGAGTATCGGTCGA”, the binding signal is 2.34 log2 normalized intensity.

“ATGTACATGGACTTTGAACCAAGATATGCTGCCTAGGGAGATTAGAGTATCGGTCGA”: the binding signal was determined as 6.75 log2 normalized intensity.

On to “TTCTGTCCTCTCAAAGTCCACCCGGCCAGCGCCTAGGGAGATTAGAGTATCGGTCGA”, for which the binding signal was 4.04 log2 normalized intensity.

As to “AGGGTGTTGTGGAATGTGCTTGGACCTGCTGCCTAGGGAGATTAGAGTATCGGTCGA”, the binding signal was found to be 1.99 log2 normalized intensity.

In the case of “GAGACCCATTTTGGACTTTGACCTCCAAAAGCCTAGGGAGATTAGAGTATCGGTCGA”, the binding signal is 10.7 log2 normalized intensity.

For the sequence “ACAGATGTAGACATTGGAATGCGGGCTCCAGCCTAGGGAGATTAGAGTATCGGTCGA”, the binding signal is -0.394 log2 normalized intensity.

As to “TCTCAAAAGTTTTTCCCTTCTGTTAGAATGGCCTAGGGAGATTAGAGTATCGGTCGA”, the binding signal is -0.592 log2 normalized intensity.

As to “CTTCTTTGAAAGTTTGGTGGACTTTGGCCGGCCTAGGGAGATTAGAGTATCGGTCGA”, the binding signal was 9.62 log2 normalized intensity.
